Assay results reported in PubChem BioAssay (NCATS).
Records with an inconclusive call do not appear. Entries that show only a call come without a potency. Active and inactive are the calls of the source. Calls come from the whole dose curve; as a rule, active = well fitted inhibition curve with a large enough effect; inconclusive = small, poorly fitted or top-dose-only effect; inactive = no such curve, though single readings can be large or run the other way.
Potency is the fitted concentration of half-maximal effect.

Each molecule was assayed on Zika virus NS2B-NS3 protease (linked construct) (assay: Primary screen NINDS Rhodamine qHTS for Zika virus inhibitors (AID 1347160; note: nearly all actives have a fitted effect of over 55% in size)). Conditions: purified NS2B-NS3 protease, Rhodamine110 substrate fluorescence; series mostly up to 57.1 µM.
How it was run: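 Purified linked NS2B-NS3 protease (NS2B hydrophilic domain joined to NS3 protease by flexible linker), 25 nM in 10 mM Tris-HCl pH 8.0, 0.01% Tween 20. Compounds titrated, 15 min preincubation at room temperature; 1.5 microM Rhodamine110 substrate, FITC fluorescence change over 15 min.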
Nc1nccc(Oc2ccc(NC(=O)c3c[nH]cc(-c4ccc(F)cc4)c3=O)cc2F)c1Cl was tested, and the Potency was “inactive”.
Cc1cn(-c2cc(NC(=O)c3ccc(C)c(Nc4nccc(-c5cccnc5)n4)c3)cc(C(F)(F)F)c2)cn1 was tested, and the Potency was “inactive”.
With CC[C@@]1(O)C(=O)OCc2c1cc1n(c2=O)Cc2cc3cc(O)ccc3nc2-1 the Potency was 20 µM (active).
CC(C)(O)CCc1ccc(OCc2cc(-c3cccc(OC(F)F)c3)c3ncccc3c2)cc1 was tested, and the Potency was “inactive”.
CCOc1ccccc1OCCNC(C)Cc1ccc(OC)c(S(N)(=O)=O)c1 (stereo not given) was tested, and the Potency was “inactive”.
With Cc1cc(Nc2ncnc3ccc(-c4ccc(CNCCS(C)(=O)=O)o4)cc23)ccc1Oc1ccn2ncnc2c1 the Potency was “inactive”.
In the case of OCc1ccc(-c2ccc(-c3ccc(CO)s3)o2)s1, the Potency is reported as “inactive”.
With Cc1c(Cn2c(C)nc3c(C(=O)O)cc(N4CCOCC4)cc32)cccc1C(F)(F)F the Potency was “inactive”.
For COc1ccc(OC)c(-c2nnc3ccc(-c4ccc(OC)c(O[C@@H]5CCOC5)c4)nn23)c1, the Potency was “inactive”.
With CN(C1CCc2c(c3ccccc3n2CC(=O)O)C1)S(=O)(=O)c1ccc(F)cc1 (stereo not given) the Potency was “inactive”.
With Clc1ccc2ncc(-c3cccc(NC4CNC4)n3)n2c1 the Potency was “inactive”.
In the case of CCCCCN(CCC12CC3CC(CC(C3)C1)C2)C(=O)NCCCc1ccncc1, the Potency is reported as “inactive”.
With O=C(CCCCCCNC(=O)c1cnc(N(c2ccccc2)c2ccccc2)nc1)NO the Potency was “inactive”.
With COc1cc(C)c(Sc2cnc(NC(=O)c3ccc(CNC(C)C(C)C)cc3)s2)cc1C(=O)N1CCN(C(C)=O)CC1 (stereo not given) the Potency was “inactive”.
Cc1cn2c(-c3cn[nH]c3)cnc2c(Nc2ccc(C(=O)N3CCNCC3)cc2F)n1 was tested, and the Potency was “inactive”.
